Bioassay records from PubChem BioAssay.
ATXN2 expr inh = reduces ATXN2 reporter expression in HEK-293 cells. Potency, µM (titrated, usually from 57 µM), for the others: at the top dose activity change, negative = inhibition, actives largely listed as inhibitors. 0.72% of 360,000 active. HEK-293 ATXN2-luciferase reporter, luminescence, 24 h. AID 1745845; further: on the % scale 0 is the no-effect control and ±100 the full control effect; nearly all actives have a fitted effect of over 55% in size
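qHTS (up to 57 uM final) was run with 24 h compound exposure of reporter cells at 37 °C. Each well was multiplexed: SteadyGlo luminescence measured ATXN2-luciferase expression after a fluorogenic Gly-Phe-AFC viability readout (25 uM final).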
HepG2 viability = HepG2 cytotoxicity, counter-screen for TGF-b inhibitors; HepG2 CAGA-GFP viability, ATP luminescence, 18 h; Potency, µM (top dose mostly 46.1 µM), inactives show at the top dose activity change, negative = cytotoxicity, most hits filed as cytotoxic; 0.76% of 410,000 active; AID 588856
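CellTiter-Glo luminescence gave cytotoxicity after 18 hours at 37 degrees C. The cells were HepG2 CAGA-GFP in 1% FBS DMEM, stimulated with 500 pg/mL TGF-beta after compound addition. %Activity was normalised to no-cell wells (complete cell-killing) and DMSO (no toxicity), and curves were fitted and classified.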
KB-3-1 cytotox = KB-3-1 parental cell cytotoxicity; KB-3-1 viability, CellTiter-Glo ATP luminescence, 72 h; 1.4% of 400,000 active; AID 1347075; Potency, µM (titrated, usually from 46.1 µM), actives largely listed as cytotoxic; further: on the % scale 0 is the no-effect control and ±100 the full control effect; nearly all actives have a fitted effect of over 60% in size
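Here the drug-naive KB-3-1 line serves as comparator for MDR sub-line selectivity; cells received compound titrations, 72 h at 37 °C, then CellTiter-Glo readout.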
KB-V1 cytotox = KB-V1 MDR subline cytotoxicity; 3.4% of 400,000 active; Potency, µM (highest dose often 46.1 µM), hits mostly cytotoxic; KB-V1 MDR cells viability, CellTiter-Glo, 72 h; further: on the % scale 0 is the no-effect control and ±100 the full control effect; nearly all actives have a fitted effect of over 60% in size
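Drug-selected KB-V1 cells, grown in DMEM lacking phenol red with 10% FBS, receive compound titrations; after three days at 37 degrees C, surviving cell ATP is quantified by CellTiter-Glo luminescence and responses normalized and curve-fitted.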
TGFb SMAD3 inh = blocks TGF-b signaling; HepG2 CAGA-GFP TGF-b/SMAD3 reporter, GFP fluorescence, 18 h; TGF-beta stimulated, 500 pg/mL final; 1.2% of 410,000 active; AID 588855; Potency, µM (highest dose often 46.1 µM), inactives show at the top dose activity, negative = inhibition, actives largely listed as inhibitors; further: on the % scale 0 is the no-effect control and ±100 the full control effect; nearly all actives have a fitted effect of over 65% in size
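Using HEPG2 CAGA-GFP reporter cells at 1000 cells/well, we pinned test compounds, stimulated with recombinant TGF-beta (500 pg/mL final) and measured total well GFP after 18 h.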
S2 tox = cell viability loss in ATXN counter-screen; Potency, µM (top dose mostly 56.7 µM), actives largely listed as cytotoxic; S2 cells (HEK-293 line with an ATXN2-luciferase reporter) viability, CellTiter-Fluor protease fluorescence, 24 h; 0.49% of 400,000 active; AID 651635; further: nearly all actives have a fitted effect of over 40% in size
Numbers without * were called inactive; i = inactive; ? = inconclusive; nt = no result given. The list is not random: actives were taken first. Their share in the collection is about 5.9%. The call rests on the fitted dose curve; in most records, active means well fitted curve in the direction sought with a large enough effect; inconclusive means small, poorly fitted or top-dose-only effect, or another doubt; inactive means no such curve, though single readings can be large; an effect the other way counts as inactive or inconclusive. Potency means the concentration at half of the fitted maximal effect.

SMILES	ATXN2 expr inh	HepG2 viability	KB-3-1 cytotox	KB-V1 cytotox	TGFb SMAD3 inh	S2 tox
COC(=O)c1c(NC(=O)c2nn(C)cc2Cl)sc2c1CCCC2	-13%	1%	i	5.8µM*	12%	i
CC(C)c1ccc(/C=C/C(=O)Nc2ccc(CN3CCOCC3)cc2)cc1	?	-8%	?	16µM*	-8%	?
CCNC(=O)CSc1nnc(-c2ccccc2)n1-c1ccc(OCC)cc1	7%	0%	i	18µM*	-2%	i
O=C1[C@H](Cc2ccccc2)NCC=CC[C@@H](c2ccc(Cl)cc2)N1Cc1ccc(Cl)cc1	?	-91%	?	?	?	nt
Cc1ccccc1OCC(=O)Nc1cccc(C(=O)O)c1	0.17µM*	4%	i	i	15%	i
CCc1ccc2nc(N(CCCN(C)C)C(=O)c3ccc(S(=O)(=O)N4CCCC4)cc3)sc2c1	-25%	-25%	i	i	-28%	?
CCn1c(=O)n(CC)c2cc(S(=O)(=O)N3CCC(c4ccccc4)CC3)ccc21	-4%	-5%	i	23µM*	?	i
Cc1ccc(NC(=O)c2c(Nc3ccccc3C)sc(C(=O)c3ccccc3)c2N)cc1	-9%	-54%	?	i	?	?
C/C(=N\NC(=O)c1nnn(-c2nonc2N)c1CN(C)c1ccccc1)c1ccccn1	nt	-23%	5.8µM*	?	-15%	?
CS(=O)(=O)N1CCN(c2ccccc2NC(=O)c2ccc(-c3ccc(Br)cc3)o2)CC1	-5%	-7%	i	2.6µM*	-4%	i
Cc1cccc(OC2(c3ccccc3)OC(=O)c3ccccc32)c1C (stereo not given)	-12%	-40%	i	15µM*	-27%	i
COc1cc(C(=O)Nc2cccc(OCc3cc(=O)n4cc(C)sc4n3)c2)cc(OC)c1OC	-11%	-11%	i	i	?	i
Cc1nn(-c2nnc(NCc3ccccc3)nn2)c(C)c1Br	33%	-29%	8.2µM*	21µM*	?	?
COc1ccc(N(CC(=O)NCCSCc2c(F)cccc2Cl)S(C)(=O)=O)cc1OC	-2%	4%	i	8.2µM*	-1%	i
O=C1C=CC(=O)N1CCCCCCCCCCN1C(=O)C=CC1=O	10µM*	-28%	?	i	13µM*	8.9µM*
CCOC(=O)C1CCCN(c2ncnc3c2cnn3-c2ccc(Cl)cc2)C1 (stereo not given)	?	2%	i	13µM*	-10%	i
CNC(=O)c1ccc2nc(-c3ccccc3)c(-c3ccccc3)nc2c1	nt	-3%	i	i	-3%	nt
COc1ccc(S(=O)(=O)N2CCCCCC2)cc1C(=O)N(C)Cc1c(F)cccc1Cl	4%	-4%	i	i	-3%	i
Cc1ccc(NC(=O)c2nc(S(=O)(=O)Cc3ccc(F)cc3)ncc2Cl)cc1C	nt	7.1µM*	nt	nt	5.6µM*	nt
COc1ccc(Nc2nc3c(S(=O)(=O)c4ccc(Br)cc4)nnn3c3ccsc23)c(OC)c1	nt	-6%	i	i	18%	nt
O=C(NC1CCCCC1)/C(=C/c1ccc(Cl)cc1)NC(=O)c1ccccc1	-3%	32%	i	i	40%	i
Cc1ccc(C)n1-c1cccc(NC(=O)c2ccccc2)c1	-12%	-11%	i	23µM*	3%	i
Cc1ccc(N(CC(=O)NCCc2ccccc2C)S(=O)(=O)N(C)C)cc1	2%	-5%	i	i	-2%	i
COc1ccc(-c2noc(C3CCCN(C(=O)c4c(F)cccc4F)C3)n2)cc1OC (stereo not given)	4%	-9%	i	i	2%	i
COc1ccc(S(=O)(=O)N(C)C)cc1NCC(=O)Nc1cccc2ccccc12	-1%	17%	i	i	0%	i
N#Cc1c(N2CCOCC2)nsc1-c1ccc(C(F)(F)F)cc1	7%	-10%	i	i	-8%	i
COc1cccc2c1Oc1ncccc1N(C(=O)CCC(=O)NCc1ccc(OC(C)C)cc1)C2	9%	-17%	i	i	?	i
Cc1oc(-c2ccccc2F)nc1CS(=O)(=O)CC(=O)NC(C)CCc1ccccc1 (stereo not given)	-23%	-20%	i	i	?	i
O=C(COc1ccc2ccccc2c1CN1CCOCC1)N1CCc2ccccc21	-18%	13µM*	?	?	?	i
